697 NFkB inh: inhibitors of PMA/ionomycin-induced NF-kB reporter, 697 cells, primary screen, B-cell NF-kB inhibitor project, cell-based, luminescence, uHTS; 697 B-cell NF-kB luciferase reporter, 16 h; inhibition, % at 4 µM; actives 0.33% (n = 330,000); in the data active = inhibition above about 35%
Beta cell apopt: inhibitors of cytokine-induced beta cell apoptosis, primary screen, luminescence | INS-1E cytokine-induced death, ATP luminescence, 48 h; percent of positive-control rescue, neutral wells zero | protection from apoptosis, % (test concentration not listed) | actives 0.8% (n = 300,000) | AID 435005, 2010;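 active = Every replicate reaches about 75%, or at least half do and their mean reaches it too, limit read from the data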;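 also: higher means more ATP so stronger rescue from cytokine killing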
Jurkat NFkB inh: inhibitors of induced NF-kB luciferase reporter, primary screen, TCR NF-kB activation inhibitor project, cell-based, luminescence, uHTS | Jurkat, PMA/ionomycin-induced NF-kB luciferase reporter | inhibition, % at 4 µM | actives 0.53% (n = 330,000) | AID 435003, 2010; in the data active = inhibition above about 50%
Gli-Sufu block: Gli-Sufu pathway antagonists, primary screen, luciferase luminescence, Sufu-KO-LIGHT cells, uHTS; AID 588413, 2011; actives 0.74% (n = 340,000); Sufu-KO-LIGHT fibroblasts, Gli luciferase reporter luminescence; inhibition, % at 5 µM;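 active = inhibition above about 55%, limit read from the data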
Gli antag conf: Gli-SUFU pathway antagonists, confirmation, single concentration, luciferase luminescence, Sufu-KO-LIGHT cells. shares compounds with Gli-Sufu block. Gli luciferase reporter. inhibition, % at 5 µM. actives 40% (n = 2,500). AID 602428, 2012;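 active = mean inhibition at 5 µM reaching about 45%, limit read from the data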
Gli cytotox: cytotoxicity in Sufu-KO-LIGHT cells, confirmation, cytotoxicity control for Gli-SUFU antagonist project, cell-based, ATP luminescence, single concentration; shares compounds with Gli-Sufu block; cytotoxicity, % at 5 µM; actives 32% (n = 2,500); AID 651994, 2013;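 active = mean cytotoxicity at 5 µM above about 25%, limit read from the data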;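 also: cells exposed to compound overnight for roughly 16 to 18 hours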
Wnt3a counter: Wnt3a reporter signal inhibition, confirmation, counter-screen for Gli-SUFU antagonist project, Wnt-LIGHT cells, luminescence, single concentration; shares compounds with Gli-Sufu block; Wnt3a-driven luciferase reporter; inhibition, % at 6.25 µM; actives 20% (n = 2,500); AID 651995, 2013;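 active = mean inhibition above about 25%, limit read from the data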
Hits are given with their value; – = inactive; · = no result given. An excerpt weighted towards active compounds, which were near 1.8% of everything screened.

SMILES	697 NFkB inh	Beta cell apopt	Jurkat NFkB inh	Gli-Sufu block	Gli antag conf	Gli cytotox	Wnt3a counter
Cc1ccc(S(=O)(=O)N(C)C)cc1NC(=S)NC(C)CCCC(C)C (stereo not drawn)	–	–	–	–	·	·	·
CCNc1nc(CSc2ccccc2)nc2sc(C)c(C)c12	–	–	–	68.9	–	–	–
NNC(=O)c1csc(-c2cccc(C(F)(F)F)c2)n1	–	–	–	95.3	–	–	–
O=C(/C=C/c1cccc([N+](=O)[O-])c1)NCCSCc1cccc(Cl)c1	–	–	–	–	·	·	·
CCCCC(=O)Nc1cc([N+](=O)[O-])ccc1F	–	–	–	–	·	·	·
CCOc1ccc(N2C(=O)CN(CC(=O)OC)C2=S)cc1	–	–	–	–	·	·	·
Cn1nnnc1Sc1ncnc2scc(-c3ccccc3Br)c12	–	–	–	–	·	·	·
Cc1oc(-c2cccc(Cl)c2)nc1CS(=O)(=O)CC(=O)NC1CCCC1	–	–	–	–	·	·	·
Cn1c(=O)c2c(nc(NCc3ccco3)n2Cc2ccc(Cl)cc2Cl)n(C)c1=O	–	–	–	67	67	29	–
CC(C)(C)n1nnnc1C(c1ccc2ncccc2c1)N1CCC(O)CC1 (stereo not drawn)	–	–	–	63	–	–	–
N#C/C(=C\c1ccc(-c2ccc(F)cc2)o1)C(=O)Nc1nc(-c2cccs2)cs1	–	–	–	–	·	·	·
CCC(=O)c1ccccc1OCCCN1CCC(Cc2ccccc2)CC1	–	–	–	–	–	33.4	–
Cc1ccccc1NC(=O)NCCCCc1ccccc1	–	–	–	96	–	–	–
O=C(Nc1ccccc1Oc1cccnc1)C1CCCN(Cc2ccccc2O)C1 (stereo not drawn)	–	–	–	–	–	28	–
CCCNC(=O)CN(C)S(=O)(=O)c1ccc(F)cc1	–	–	–	–	·	·	·
Cc1[nH]n(-c2nc(-c3ccc(Cl)cc3)cs2)c(=O)c1N=Nc1ccc(O)cc1	–	–	–	70	71	35	29
COc1ccc(C(=O)COC(=O)CCCN=C2NS(=O)(=O)c3ccccc32)c(OC)c1	–	–	–	–	·	·	·
Cc1ccc2oc3ccccc3c(=O)c2c1	·	·	·	–	·	·	·
O=C(CCC(=O)c1ccccc1)Nc1ccc(C(=O)O)cc1	–	–	–	99	–	–	–
FC(F)(F)Oc1ccc(Nc2nc3ccccc3o2)cc1	–	–	–	–	·	·	·
COc1ccc(-c2nc(-c3cccc(C)c3)no2)cc1OC	–	–	–	–	·	·	·
O=C(CN1C(=O)c2ccccc2S1(=O)=O)c1ccccc1F	–	·	–	59.6	78.1	–	89.4
Oc1ccc(/C=N/Nc2nc(N3CCCC3)nc(N3CCCC3)n2)cc1O	–	–	–	63.9	51.3	–	83.1
Cc1cc(C(=O)NC2CCCN(Cc3ccc(Cl)cc3)C2)n(C)n1 (stereo not drawn)	–	–	–	56.6	–	–	–
CCSc1nnc(C)n1-c1ccc(C(=O)O)cc1	–	–	–	94.7	–	–	–
SMILES	697 NFkB inh	Beta cell apopt	Jurkat NFkB inh	Gli-Sufu block	Gli antag conf	Gli cytotox	Wnt3a counter
NS(=O)(=O)c1ccc(CCNC/C=C/c2ccccc2)cc1	–	–	–	–	·	·	·
O=C(NCc1ccccc1)c1cccc(NC(=O)c2ccccc2)c1	·	·	·	–	·	·	·
CS(=O)(=O)N(CC(=O)N1CCOCC1)c1ccc(Cl)cc1	–	–	–	56.0	–	–	–
Nc1c(-c2ccsc2)cnc2ncnn12	–	–	–	–	·	·	·
O=C(CSc1nccn1Cc1ccco1)Nc1cccc(F)c1	–	–	–	·	·	·	·
CCOC(=O)C(C(=O)OCC)C(C)(C)/C(C)=N\Nc1ccc([N+](=O)[O-])cc1[N+](=O)[O-]	–	–	–	–	–	29.0	68.7
COc1ccc(CC(=O)N2CCCc3ccccc32)cc1OC	–	–	–	91.1	–	–	–
CC1CCN(S(=O)(=O)c2ccc3c(c2)N(CC(=O)NCCCN(Cc2ccccc2)C(C)C)C(=O)CO3)CC1	–	–	–	–	·	·	·
COc1cc(/C=N/Nc2nc(N3CCCC3)nc(N3CCCC3)n2)ccc1O	–	–	–	–	·	·	·
COCCNC(=O)CSc1nccn1Cc1ccc2c(c1)OCO2	–	–	–	–	·	·	·
CC(C)=CCSc1nnc([C@@H](NC(=O)OC(C)(C)C)C(C)C)o1	–	–	–	60	–	25	–
Cc1cn([C@@H](CCCCNC(=O)OC(C)(C)C)C(=O)NCCCCCCCCCCC(=O)N2CCN(C(=O)OC(C)(C)C)CC2)nn1	–	–	–	60.5	58.7	35.5	–
O=[N+]([O-])c1cc(CN2CCOCC2)c2cccnc2c1O	·	·	·	–	·	·	·
O=C(COC(=O)c1ccc2[nH]c3c(c2c1)CCCC3)Nc1ccc(Cl)cc1Cl	–	–	–	–	·	·	·
O=C(Cn1cc(C(=O)c2ccco2)c2ccccc21)Nc1ccccc1F	–	–	–	60.3	72.7	–	–
CC(C)=CCN1CCN(Cc2cccn2-c2ncccn2)CC1CCO (stereo not drawn)	–	–	–	–	–	–	–
Cc1ccc2oc(=O)c3cnn(CC(=O)NC4CCCCC4C)c3c2c1 (stereo not drawn)	–	·	–	99	–	–	–
CCc1ccc(N=Nc2ccc(O)c3[nH]cnc23)cc1	–	–	–	–	·	·	·
O=C(CNC(=O)[C@@H]1Cc2ccccc2CN1)Nc1ccc2c(c1)OCO2	–	–	–	–	·	·	·
Cc1ccc(NC(=S)Nc2ccc(S(=O)(=O)N3CCOCC3)cc2)cc1S(=O)(=O)N1CCOCC1	–	–	–	–	–	–	–
COc1ccc(/C=N/Nc2ncc(-c3ccccc3)cn2)c(OC)c1	–	–	–	–	·	·	·
N#CC[n+]1cc(-c2ccc(Cl)cc2)n2c1CCC2	–	–	–	–	·	·	·
CCN(C(=O)COC(=O)/C=C/c1ccccc1Cl)c1c(N)n(Cc2ccccc2)c(=O)[nH]c1=O	–	·	–	–	·	·	·
NC(=O)c1c(-c2ccc(Cl)cc2Cl)csc1NC(=O)Cc1ccccc1	·	96	·	56	62	–	–
Cc1cc(C)c(S(=O)(=O)NCCc2ccncc2)c(C)c1	–	–	–	·	·	·	·
Cc1ccc2nc(NC(=O)CN3CCN(c4ccccn4)CC3)sc2c1	–	–	–	–	·	·	·
COc1cccc(NC(=S)N2CCC(Cc3ccccc3)CC2)c1	–	–	–	–	–	–	–
